Screens as filed in PubChem.
This is a sample that favours compounds with a hit; in the whole collection about 7.5% have one here.
ELG1 genotox = qHTS screen for small molecules that induce genotoxicity in human embryonic kidney (HEK293T) cells expressing luciferase-tagged ELG1 | HEK293T ELG1-luciferase reporter, luminescence, 16 h | Potency, µM (doses to about 46 µM), without a hit: top-dose activity change, positive = activation, usual class: activators | 1.3% of 330,000 active; also: % of control where 0% means no effect; nearly all actives have a fitted effect of over 60% in size
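HEK293T cells expressing luciferase-tagged ELG1 were exposed to compound or DMSO vehicle for 16 hr at 37 °C and 5% CO2. Luciferase activity was then measured with ONE-Glo after 30 min at room temperature.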
FLuc counter = qHTS profiling assay for firefly luciferase inhibitor/activator using purifed enzyme and Km concentrations of substrates (counterscreen for miR-21 project); Luciferin 4-monooxygenase (Photinus pyralis), P08659; purified FLuc, Km substrates, luminescence inhibition; Potency, µM (titrated, usually from 57.5 µM), for inactives: top-dose activity change, negative = inhibition, actives largely listed as inhibitors; 6.9% of 360,000 active; AID 588342, 2011;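 also: plate controls were vehicle for no effect and reference inhibitor for full effect; nearly all actives have a fitted effect of over 55% in size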
Target sequence (P08659 whole entry, looked up): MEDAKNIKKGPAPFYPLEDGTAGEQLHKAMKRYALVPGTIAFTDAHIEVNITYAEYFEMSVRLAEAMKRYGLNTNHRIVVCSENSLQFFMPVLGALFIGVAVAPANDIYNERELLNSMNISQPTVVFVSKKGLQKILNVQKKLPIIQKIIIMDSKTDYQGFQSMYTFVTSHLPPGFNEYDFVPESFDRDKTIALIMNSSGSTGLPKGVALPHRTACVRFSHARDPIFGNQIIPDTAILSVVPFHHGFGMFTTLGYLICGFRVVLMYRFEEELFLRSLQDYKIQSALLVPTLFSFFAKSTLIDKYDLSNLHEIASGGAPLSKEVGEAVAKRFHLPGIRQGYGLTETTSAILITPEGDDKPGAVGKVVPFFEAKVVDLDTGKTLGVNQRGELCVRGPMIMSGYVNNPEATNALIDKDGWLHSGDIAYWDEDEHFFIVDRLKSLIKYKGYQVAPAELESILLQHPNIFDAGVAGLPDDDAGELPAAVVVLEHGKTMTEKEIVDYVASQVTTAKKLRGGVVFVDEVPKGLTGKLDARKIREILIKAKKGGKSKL
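Biochemical qHTS of compounds, final roughly 60 µM downward over six points, against 10 nM purified firefly luciferase using Km concentrations of substrates (10 uM D-luciferin, 10 uM ATP) in Tris acetate pH 7.5 buffer; luminescence output.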
Rab9 prom act = qHTS Assay for Rab9 Promoter Activators | Huh7 Rab9 promoter-luciferase reporter, luminescence, 24 h | Potency, µM (highest dose often 9.22 µM), inactives show top-dose activation, negative = inhibition, usual class: activators | 2.8% of 320,000 active; also: % of control where 0% means no effect; nearly all actives have a fitted effect of over 60% in size
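Promoter activation is measured as luciferase luminescence in Huh7 cells stably transfected with a Rab9 promoter–luciferase construct, following 24 h compound exposure at 37 °C and 10 min reagent incubation at ambient temperature.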
SMN2 splice up = qHTS Assay for Enhancers of SMN2 Splice Variant Expression. Potency, µM (top dose mostly 46.1 µM), inactives show top-dose activity change, positive = activation, usual class: activators. HEK293 SMN2-luciferase splicing reporter, luminescence, 30-36 h. 2.8% of 210,000 active; also: % of control where 0% means no effect; nearly all actives have a fitted effect of over 55% in size
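qHTS luciferase splicing reporter: luminescence rises when SMN2 exon 7 is included in transfected HEK293 cells. Compound exposure lasted 30-36 h at 37C, with 4.5 mM final sodium butyrate as control, followed by a ONE-Glo read.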
KinaseGlo FLuc = Counterscreen for Luciferase (Kinase-Glo TM) Inhibition; Luciferin 4-monooxygenase (Photuris pensylvanica), Q27757; Kinase-Glo luciferase, ATP luminescence, 8 min; Potency, µM (series often up to 38.3 µM), for the others: at the highest dose activity change, negative = inhibition, actives largely listed as inhibitors; 0.28% of 200,000 active; also: % is scaled to controls: 0 for no effect and ±100 for the full control effect; nearly all actives have a fitted effect of over 60% in size
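Compounds were added to a substrate mix at pH 7.2 (50 mM imidazole, 10 uM ATP, within the enzyme's linear range), followed by Kinase-Glo detection reagent; luminescence was measured after 8 minutes at ambient temperature.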
NPC1 prom act = qHTS Assay for NPC1 Promoter Activators; Huh7 NPC1 promoter luciferase reporter, 24 h; Potency, µM (highest dose often 9.22 µM), without a hit: at the highest dose activation, actives largely listed as activators; 2.4% of 320,000 active; AID 485313, 2010; also: % of control where 0% means no effect; nearly all actives have a fitted effect of over 60% in size
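Compounds in DMSO were transferred onto Huh7 NPC1-luciferase reporter cells pre-incubated 2 h; after 24 h at 37 °C, Amplite reagent was dispensed and luminescence recorded 10 min later.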
* = called active by the depositor; [ ] = another dose, or the depositor's remark. Calls follow the shape of the dose curve; as a rule, active = well fitted curve in the direction sought with a large enough effect; inconclusive = small, poorly fitted or top-dose-only effect, or another doubt; inactive = no such curve, though single readings can be large; an effect the other way counts as inactive or inconclusive. Potency is read from the fitted curve at half-maximal effect.

For Cc1ccc(-n2c(COCC(=O)O)nc3cccnc32)cc1 the results were FLuc counter -6%.
Screening N/C(=N\OC(=O)c1cccc(F)c1)c1ccccc1 returned ELG1 genotox inconclusive, FLuc counter 0.67µM*, Rab9 prom act 26%, SMN2 splice up 2%, KinaseGlo FLuc 11µM* and NPC1 prom act 17%.
O=C(Nc1ccc2c(c1)OCCO2)C1CC1c1ccccc1 (stereo not drawn) was read as ELG1 genotox inconclusive, FLuc counter 9.5µM*, Rab9 prom act 4µM*, SMN2 splice up 11µM*, KinaseGlo FLuc -1% and NPC1 prom act inconclusive.
`Cn1c2ccccc2c2c(C(=O)NCC3CCCO3)cn(C3CCCC3)c(=O)c21` (stereo not drawn) gave ELG1 genotox 3%, FLuc counter 17µM*, Rab9 prom act -4%, SMN2 splice up -45%, KinaseGlo FLuc -1% and NPC1 prom act -4%.
Cc1ccc(C)c(NC(=O)c2cnn(-c3cccc(F)c3)c2C2CCN(C(=O)OC(C)(C)C)CC2)c1 was read as FLuc counter -5%.
Screening O=C(c1ccc(-c2nc3ccccc3s2)o1)N1CCN(c2ccccc2O)CC1 returned ELG1 genotox -9%, FLuc counter 17µM*, Rab9 prom act inconclusive and NPC1 prom act inconclusive.
Screening N#Cc1ccccc1Cn1c(SCC(=O)NCc2ccccc2)nc2ccccc21 returned FLuc counter 6%.
For COC(=O)CCNC(=O)c1ccc2nc(Cc3ccc(OC)c(OC)c3)oc2c1 the results were ELG1 genotox 19%, FLuc counter 17µM*, Rab9 prom act inconclusive and NPC1 prom act inconclusive.
`Cn1ncc2c(Nc3ccc4ccccc4c3)ncnc21` gave ELG1 genotox inconclusive, FLuc counter 11µM*, Rab9 prom act 3.2µM* and NPC1 prom act inconclusive.
Fc1ccccc1Cn1nnc(-c2ccc3c(c2)OCO3)n1 was read as ELG1 genotox inconclusive, FLuc counter 2.1µM*, Rab9 prom act 1.1µM*, SMN2 splice up 13µM*, KinaseGlo FLuc -3% and NPC1 prom act 2µM*.
For O=[N+]([O-])c1cccc2ccc(/C=C/c3ccc(Cl)cc3)nc12 the results were ELG1 genotox -1%, FLuc counter inconclusive, Rab9 prom act inconclusive and NPC1 prom act inconclusive.
`COCC(=O)Nc1c(C(=O)Nc2ccc(C)cc2)oc2ccccc12` gave FLuc counter -8% and SMN2 splice up 7.9µM*.
For COc1ccc(-c2nc(SCC(=O)c3ccc(Br)cc3)n[nH]2)cc1 the results were FLuc counter 1% and SMN2 splice up -13%.
COc1ccc(-c2csc(NC(=O)c3ccc(S(C)(=O)=O)cc3)n2)cc1 was read as ELG1 genotox 8%, FLuc counter inconclusive, Rab9 prom act inconclusive, SMN2 splice up 0%, KinaseGlo FLuc 0% and NPC1 prom act 21%.
`CCn1cnc2sc(C(=O)Oc3cccc(C)c3)c(C)c2c1=O` gave ELG1 genotox 18µM*, FLuc counter inconclusive, Rab9 prom act inconclusive, SMN2 splice up -14%, KinaseGlo FLuc 0% and NPC1 prom act inconclusive.
For COc1ccc(OC)c(/C=C/C(=O)Nc2ccc3c(c2)CCC3)c1 the results were ELG1 genotox 0%, FLuc counter 11µM*, Rab9 prom act 1%, SMN2 splice up 12%, KinaseGlo FLuc 5% and NPC1 prom act 6%.
O=C1C(C=NCCCN2CCOCC2)=C(O)c2ccccc21 was read as ELG1 genotox 15%, FLuc counter inconclusive, Rab9 prom act 4%, SMN2 splice up -9%, KinaseGlo FLuc -3% and NPC1 prom act -5%.
Screening Cc1nc2c(-c3ccc(Cl)cc3)cnn2c2c1CCC2 returned ELG1 genotox 4%, FLuc counter inconclusive, Rab9 prom act inconclusive, SMN2 splice up 25%, KinaseGlo FLuc 3% and NPC1 prom act inconclusive.
COC(=O)CCc1sc(Nc2ccccc2)nc1-c1ccc(OC)cc1 was read as ELG1 genotox inconclusive, FLuc counter 24µM*, Rab9 prom act 25%, SMN2 splice up inconclusive, KinaseGlo FLuc 2% and NPC1 prom act 15%.
N#Cc1ccccc1NC(=O)COC(=O)c1ccc2c(c1)OCCO2 was read as ELG1 genotox 6%, FLuc counter 19µM*, Rab9 prom act inconclusive, SMN2 splice up 6%, KinaseGlo FLuc -3% and NPC1 prom act 1%.
For O=C(N/N=C/c1ccccc1F)c1cccc2ccccc12 the results were ELG1 genotox 6%, FLuc counter -8%, Rab9 prom act inconclusive and NPC1 prom act inconclusive.
CCC(=O)NC(=S)Nc1ccc(NC(=S)NC(=O)c2ccc(C)cc2)cc1 was read as ELG1 genotox inconclusive, FLuc counter 1%, Rab9 prom act -4%, SMN2 splice up -2%, KinaseGlo FLuc 0% and NPC1 prom act -7%.
`CC(=O)N1CCc2cc(Br)cc(S(=O)(=O)N3CCC(C)CC3)c21` gave FLuc counter -2% and SMN2 splice up 4%.
`CC(=O)Nc1cccc(-c2csc(Nc3ccccn3)n2)c1` gave ELG1 genotox inconclusive, FLuc counter 1.5µM*, Rab9 prom act 1.1µM*, SMN2 splice up 11µM*, KinaseGlo FLuc -4% and NPC1 prom act 1.3µM*.
Screening O=C(NC1=NCCS1)c1cc(-c2cccs2)nc2ccccc12 returned ELG1 genotox -10%, FLuc counter 12µM*, Rab9 prom act 0% and NPC1 prom act 2%.
`COc1ccc(N2C(=O)c3ccccc3NC2c2ccc(OC)c(CSc3ccccn3)c2)cc1` (stereo not drawn) gave ELG1 genotox inconclusive, FLuc counter inconclusive, Rab9 prom act 25%, SMN2 splice up inconclusive, KinaseGlo FLuc 2% and NPC1 prom act inconclusive.
`Cc1cc(C)cc(OCCCn2c(-c3ccc(Cl)cc3)nc3ccccc3c2=O)c1` gave FLuc counter -5% and SMN2 splice up -9%.
Screening C/C(=N/OC(=O)CC(C)C)c1cc(-c2ccc(Cl)cc2)no1 returned ELG1 genotox inconclusive, FLuc counter inconclusive, Rab9 prom act 2.8µM*, SMN2 splice up 18µM*, KinaseGlo FLuc -1% and NPC1 prom act inconclusive.
